# This is a sample that favours compounds with a hit; in the whole collection about 10% have one here.
# JMJD2A Tudor – qHTS Assay for Inhibitors of JMJD2A-Tudor Domain | AlphaScreen JMJD2A-Tudor / H3K4me3 peptide binding | Potency, µM (titrated, usually from 114 µM), hits mostly inhibitors | hit rate 4.4% among 390,000 | Lysine-specific demethylase 4A (Homo sapiens), O75164 | AID 504339, 2011; further: nearly all actives have a fitted effect of over 50% in size
# HP1b chromo inh – HTS for Inhibitors of HP1-beta Chromodomain Interactions with Methylated Histone Tails. Chromobox protein homolog 1 (Homo sapiens), P83916. AlphaScreen HP1-beta / biotin-H3K9me3 peptide binding. Potency, µM (highest dose often 114 µM), most hits filed as inhibitors. hit rate 0.56% among 390,000. AID 540317, 2011; further: nearly all actives have a fitted effect of over 70% in size
#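 Compound inhibition of the preformed complex between 50 nM HP1-beta and 50 nM biotinylated H3K9me3 peptide was read by AlphaScreen. Buffer was PBS pH 7.4 with 0.01% Tween-20. Incubations ran 30 min at room temperature, with 10 ug/mL donor/acceptor beads.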
# G9a block – qHTS Assay for Inhibitors of Histone Lysine Methyltransferase G9a | hit rate 8.8% among 350,000 | AID 504332, 2011 | Histone-lysine N-methyltransferase EHMT2 (Homo sapiens), Q96KQ7 | Potency, µM (doses to about 102 µM), actives largely listed as inhibitors | G9a H3K9 monomethylation, AlphaScreen, 2 h; further: nearly all actives have a fitted effect of over 75% in size
#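 Using a bead-based AlphaScreen, monomethylated H3K9 product from 2 h room-temperature reactions (G9a 20 nM, peptide 500 nM, SAM 20 uM) was detected with 0.5 ug/mL rabbit anti-H3K9me1 antibody.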
# L3MBTL1 block – qHTS Assay for the Inhibitors of L3MBTL1; Lethal(3)malignant brain tumor-like protein 1 (Homo sapiens), Q9Y468; AlphaScreen L3MBTL1–H3K9me1 peptide binding; Potency, µM (highest dose often 57.1 µM), usual class: inhibitors; hit rate 0.66% among 230,000; further: nearly all actives have a fitted effect of over 60% in size
#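 Displacement of a biotinylated histone H3(1-15) peptide monomethylated at Lys9 (75 nM) from L3MBTL1 (50 nM) was measured by AlphaScreen after a 30 min room-temperature compound incubation; cefsulodin titration served as intraplate control.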
# GLS inh – qHTS for Inhibitors of Glutaminase (GLS). hit rate 0.21% among 410,000. GLS enzymatic activity, qHTS titration. Glutaminase kidney isoform, mitochondrial (Homo sapiens), O94925. Potency, µM (series often up to 45.5 µM), usual class: inhibitors
# Target sequence (O94925 whole entry, looked up, canonical isoform): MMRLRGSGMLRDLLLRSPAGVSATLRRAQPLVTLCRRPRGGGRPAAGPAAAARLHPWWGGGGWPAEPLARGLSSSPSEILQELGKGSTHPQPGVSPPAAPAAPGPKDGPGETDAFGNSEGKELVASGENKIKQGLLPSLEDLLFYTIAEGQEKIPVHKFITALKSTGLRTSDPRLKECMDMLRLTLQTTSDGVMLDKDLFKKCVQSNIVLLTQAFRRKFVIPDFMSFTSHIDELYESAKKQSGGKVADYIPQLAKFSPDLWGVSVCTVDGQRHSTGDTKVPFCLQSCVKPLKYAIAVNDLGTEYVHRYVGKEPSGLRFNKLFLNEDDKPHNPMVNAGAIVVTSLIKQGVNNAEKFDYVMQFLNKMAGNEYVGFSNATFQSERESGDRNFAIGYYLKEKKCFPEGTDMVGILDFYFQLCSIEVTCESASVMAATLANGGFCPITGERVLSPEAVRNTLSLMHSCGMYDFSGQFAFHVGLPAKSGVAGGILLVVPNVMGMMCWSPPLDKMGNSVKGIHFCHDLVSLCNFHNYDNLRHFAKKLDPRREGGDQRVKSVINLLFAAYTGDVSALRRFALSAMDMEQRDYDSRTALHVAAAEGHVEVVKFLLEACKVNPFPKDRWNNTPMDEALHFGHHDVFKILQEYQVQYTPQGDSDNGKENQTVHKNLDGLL
#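 Compounds were pin-transferred onto hKGA, after which L-glutamine (1 mM solution) and a detection mix of glutamate oxidase, HRP and Amplex Red were added. Initial and 30 min RT fluorescence reads were collected.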
# BAZ2B inh – qHTS Assay for Inhibitors of BAZ2B; Bromodomain adjacent to zinc finger domain protein 2B (Homo sapiens), Q9UIF8; AlphaScreen BAZ2B-H3K14Ac peptide displacement; Potency, µM (series often up to 114 µM), actives largely listed as inhibitors; hit rate 4.4% among 360,000; AID 504333, 2011; further: nearly all actives have a fitted effect of over 60% in size
#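 BAZ2B 50 nM plus b-H3(5-23)K14Ac 50 nM, PBS pH 7.4/0.01% Tween-20, 30 min RT; compound added (max 110 uM), 30 min RT; streptavidin donor/Ni-chelate acceptor beads 10 ug/mL final, 20 min dark; AlphaScreen read.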
# Hits are given with their value; . = inactive; ? = inconclusive; / = no result shown; [ ] = dose if it differs, or a comment. The call rests on the fitted dose curve; in most records, active means well fitted curve in the direction sought with a large enough effect; inconclusive means small, poorly fitted or top-dose-only effect, or another doubt; inactive means no such curve, though single readings can be large; an effect the other way counts as inactive or inconclusive.
SMILES,JMJD2A Tudor,HP1b chromo inh,G9a block,L3MBTL1 block,GLS inh,BAZ2B inh
CCOC(=O)SC1=N/C(=C\c2ccc(N(C)C)cc2)C(=O)S1,20µM,35.5µM,10µM,.,.,12.6µM
Cc1cc(C)nc(SCc2nnc(SCC(=O)Nc3nc(-c4ccccc4)cs3)n2-c2ccccc2)n1,79µM,.,?,/,.,.
CCCNC(=O)Cn1nc(-c2ccc(C)c(C)c2)c2cnc3ccc(OC)cc3c21,.,.,.,/,.,.
COc1ccc(CN2CCN(Cc3ccco3)CC2)cc1OC,20µM,?,8.9µM,.,.,28µM
Cc1ccc(S(=O)(=O)N2CCN(c3nc(-c4cscn4)nc4ccccc34)CC2)cc1,?,.,/,/,/,/
CC(C)C[C@@H](CNCC(=O)[C@H](CC(=O)O)NC(=O)c1[nH]cnc1C(=O)N[C@H](CN)CC(C)C)NC(=O)c1nc[nH]c1C(=O)N[C@@H](C)C(=O)O,?,.,/,/,.,/
CN(C)c1ccc(CNC(=O)Cc2ccc(NC(=O)N3CCCCc4ccccc43)cc2)cc1,50.1µM,.,12.6µM,/,.,44.7µM
COc1cccc(CN2CCNC(=O)C2CC(=O)NCCn2nc(C)cc2C)c1OC (stereo not given),.,.,?,.,.,.
CC(C)(C)c1ccc(C(=O)NCCOc2ccccc2)cc1,.,.,/,.,.,?
COc1ccc(-n2c(Cc3cccn3C)nnc2SCC(=O)Nc2ccc(C(C)=O)cc2)cc1,.,.,50.1µM,/,.,?
N#CC(=C1Nc2ccccc2N1)S(=O)(=O)c1ccccc1,25.1µM,.,/,.,?,.
Cc1ccc(NS(=O)(=O)c2ccc3ccccc3c2)cc1C,.,/,/,/,/,/
Cc1ccc(S(=O)(=O)c2nc(S(C)(=O)=O)sc2N2CCCCCC2)cc1,?,.,/,/,.,.
Oc1ccc(Cl)cc1-c1cc(-c2ccco2)[nH]n1,.[11.4 µM],7.9µM,?,.,?,40µM
COc1cccc(OC)c1C(=O)NCc1ccco1,/,/,/,/,.,/
Cc1ccc(S(=O)(=O)NN=Cc2ccc(N3CCOCC3)cc2)cc1[N+](=O)[O-],.,.,/,.,.,/
O=C1c2oc3ccc(Cl)cc3c(=O)c2C(c2cccc(Br)c2)N1CCO (stereo not given),.,.,50µM,.,.,.
O=S(=O)(c1ccc(F)cc1)N1CCN(c2nc(-c3cccs3)nc3ccccc23)CC1,.,.,/,/,/,/
O=C(O)c1ccccc1/C=N/N1CCN(C2c3ccccc3-c3ccccc32)CC1,.,.,40µM,.,.,.
N/C(=N/OS(=O)(=O)c1ccc([N+](=O)[O-])cc1)c1ccncc1,.,.,10µM,.,.,.
Cc1ccc(NC(=O)CNc2ccccc2N2CCCC2=O)cc1S(=O)(=O)N1CCCCC1,.,.,3.16µM,.,.,.
c1ccc(SCc2cn3cccnc3n2)nc1,.,.,.,.,.,.
O=C(NCC(c1cccnc1)N1CCOCC1)c1cccs1 (stereo not given),.,.,45µM,.,.,.
Cc1c(C(=O)OC2CCCCCC2)[nH]c2c1C(=O)CC(c1ccc(N(C)C)cc1)C2 (stereo not given),?,.,.,/,.,?
NC(=O)c1ccc(NC(=O)CCc2nc3ccccc3s2)cc1,.,.,35µM,.,.,?
SMILES,JMJD2A Tudor,HP1b chromo inh,G9a block,L3MBTL1 block,GLS inh,BAZ2B inh
Cc1ccc(S(=O)(=O)c2nnn3c2nc(N2CCN(c4ccc(F)cc4)CC2)c2cc(Cl)ccc23)cc1C,.,.,.,/,.,.
COC(=O)c1sccc1NS(=O)(=O)c1ccc(OC)cc1,.,.,.,.,.,.
Cc1ccccc1CC(=O)Nc1sc(C(C)C)cc1C(=O)N1CCOCC1,.,.,.,/,.,.
COC(=O)/C=C1/C(=O)N/C(=N\c2nc(C)cc(C)n2)N1c1ccc(OC)cc1,25µM,.,?,.,.,?
O=P(O)(CCc1ccccn1)CN1CCOCC1,?,.,?,.,.,.
c1ccc2c(c1)CCN(c1nc(CN3CCOCC3)nc3sc4c(c13)CCCC4)C2,.,?,?,.,.,35µM
CCOc1cc(C=O)cc(N=Nc2cccc([N+](=O)[O-])c2)c1O,?,?,45µM,.,.,25µM
CC(=O)NC(CCS(C)(=O)=O)C(=O)Nc1cccc(C(C)=O)c1 (stereo not given),.,.,25.1µM,.,.,.
Cc1ccccc1OCc1n[nH]c(=S)n1-c1cccc(Cl)c1,.,.,11.2µM,.,.,.
CCc1ccc(NCc2cc3cc4c(cc3n(CC(=O)Nc3ccccc3Cl)c2=O)OCO4)cc1,.,.,?,/,?,?
CCN=C1S/C(=C\c2ccc(Sc3ccc(Cl)cc3)o2)C(=O)N1CC,.,.,.,.,.,.
CCCCCC(O)(CCN1CCCCC1)c1ccc(OCC)cc1 (stereo not given),40µM,.,.,/,.,.
CCOC(=O)c1ccccc1NC(=O)COC(=O)CC(C)(C)CC1=NS(=O)(=O)c2ccccc2N1,.,.,.,/,.,.
Cc1cccc(-c2sc(Nc3ccccc3)n[n+]2-c2ccccc2)c1,79µM,.,.[2.33 µM],.,.,50µM
Cc1ccc(NC(=O)N(Cc2cn(C)c3ccccc23)C2CCCCC2)cc1C,.,.,.,/,.,/
CCN(CC)S(=O)(=O)c1ccc(N2CCOCC2)c(NC(=O)CC(C)(C)C)c1,.,.,79µM,.,.,.
COc1ccc2c(c1)c(=O)oc1c(C)c(OCC(=O)N3CCc4ccccc4C3)ccc12,.,.,/,.,.,.
CCSc1nnc2c(n1)OC1(CCCC1)Nc1ccccc1-2,.,.,35µM,.,.,.
CCOC(=O)c1c(NC(=O)c2cc(-c3ccc(OC)cc3)on2)sc(C)c1C,.,.,8.9µM,/,.,.
O=C(COc1cccc2ccccc12)NNC(=O)c1cnccn1,.,.,.,.,.,.
Cn1cncc1CNc1ncnc2ccc(-c3ccc4c(c3)OCO4)cc12,56µM,/,/,/,/,/
CN(C)c1ccc(NC(=O)CSCc2nc3c(nnn3Cc3ccc(F)cc3)c(=O)[nH]2)cc1,50µM,.,?,.,.,?

# Compound activity as filed in PubChem BioAssay.
